Reference: ChEMBL document CHEMBL1961873, “Compounds: GSK PKIS; Assays: Nanosyn kinase panel” (2012)

Experiments:
[1] = tested on: Epidermal growth factor receptor (Homo sapiens), P00533 [T790M]; conditions: at 1 µM
[2] = tested on: Epidermal growth factor receptor (Homo sapiens), P00533 [L858R,T790M]; conditions: at 0.1 µM
[3] = tested on: Epidermal growth factor receptor (Homo sapiens), P00533 [L858R,T790M]; conditions: at 1 µM
[4] = target: Ephrin type-A receptor 2 (Homo sapiens) (UniProt P29317); conditions: at 0.1 µM
[5] = target: Ephrin type-A receptor 2 (Homo sapiens) (UniProt P29317); conditions: at 1 µM
[6] = target: T1, Ephrin type-A receptor 3 (Homo sapiens) (UniProt P29320); conditions: at 0.1 µM
T1 sequence (whole entry): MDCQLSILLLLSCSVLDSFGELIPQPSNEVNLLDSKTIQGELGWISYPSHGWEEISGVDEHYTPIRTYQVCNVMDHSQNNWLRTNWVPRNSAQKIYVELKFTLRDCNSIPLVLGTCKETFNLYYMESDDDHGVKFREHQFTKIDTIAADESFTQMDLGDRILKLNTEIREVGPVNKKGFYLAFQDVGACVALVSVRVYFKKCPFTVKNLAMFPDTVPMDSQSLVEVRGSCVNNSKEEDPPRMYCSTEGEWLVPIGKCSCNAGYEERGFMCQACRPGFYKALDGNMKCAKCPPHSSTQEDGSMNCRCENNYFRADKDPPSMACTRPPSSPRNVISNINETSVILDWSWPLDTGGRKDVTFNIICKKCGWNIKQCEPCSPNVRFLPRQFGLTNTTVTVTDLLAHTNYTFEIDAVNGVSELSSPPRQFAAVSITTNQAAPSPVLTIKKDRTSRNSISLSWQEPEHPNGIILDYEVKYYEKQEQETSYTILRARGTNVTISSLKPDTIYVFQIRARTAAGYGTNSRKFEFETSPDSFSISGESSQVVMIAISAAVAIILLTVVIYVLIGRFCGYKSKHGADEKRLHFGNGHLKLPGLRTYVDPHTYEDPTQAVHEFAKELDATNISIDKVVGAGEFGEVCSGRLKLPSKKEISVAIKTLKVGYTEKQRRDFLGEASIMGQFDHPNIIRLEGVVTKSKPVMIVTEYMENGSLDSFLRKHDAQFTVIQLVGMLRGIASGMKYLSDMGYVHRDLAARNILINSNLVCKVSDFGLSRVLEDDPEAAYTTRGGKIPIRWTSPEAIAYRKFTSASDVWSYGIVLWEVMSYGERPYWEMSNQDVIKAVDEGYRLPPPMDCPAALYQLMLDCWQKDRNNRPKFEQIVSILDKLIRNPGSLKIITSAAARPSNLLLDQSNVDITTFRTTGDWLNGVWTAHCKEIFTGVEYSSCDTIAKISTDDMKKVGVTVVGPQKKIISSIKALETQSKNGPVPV

[7] = target: T1, Ephrin type-A receptor 3 (Homo sapiens); conditions: at 1 µM
[8] = target: Ephrin type-A receptor 4 (Homo sapiens) (UniProt P54764); conditions: at 0.1 µM
Ephrin type-A receptor 4 (Homo sapiens), sequence (P54764 whole entry): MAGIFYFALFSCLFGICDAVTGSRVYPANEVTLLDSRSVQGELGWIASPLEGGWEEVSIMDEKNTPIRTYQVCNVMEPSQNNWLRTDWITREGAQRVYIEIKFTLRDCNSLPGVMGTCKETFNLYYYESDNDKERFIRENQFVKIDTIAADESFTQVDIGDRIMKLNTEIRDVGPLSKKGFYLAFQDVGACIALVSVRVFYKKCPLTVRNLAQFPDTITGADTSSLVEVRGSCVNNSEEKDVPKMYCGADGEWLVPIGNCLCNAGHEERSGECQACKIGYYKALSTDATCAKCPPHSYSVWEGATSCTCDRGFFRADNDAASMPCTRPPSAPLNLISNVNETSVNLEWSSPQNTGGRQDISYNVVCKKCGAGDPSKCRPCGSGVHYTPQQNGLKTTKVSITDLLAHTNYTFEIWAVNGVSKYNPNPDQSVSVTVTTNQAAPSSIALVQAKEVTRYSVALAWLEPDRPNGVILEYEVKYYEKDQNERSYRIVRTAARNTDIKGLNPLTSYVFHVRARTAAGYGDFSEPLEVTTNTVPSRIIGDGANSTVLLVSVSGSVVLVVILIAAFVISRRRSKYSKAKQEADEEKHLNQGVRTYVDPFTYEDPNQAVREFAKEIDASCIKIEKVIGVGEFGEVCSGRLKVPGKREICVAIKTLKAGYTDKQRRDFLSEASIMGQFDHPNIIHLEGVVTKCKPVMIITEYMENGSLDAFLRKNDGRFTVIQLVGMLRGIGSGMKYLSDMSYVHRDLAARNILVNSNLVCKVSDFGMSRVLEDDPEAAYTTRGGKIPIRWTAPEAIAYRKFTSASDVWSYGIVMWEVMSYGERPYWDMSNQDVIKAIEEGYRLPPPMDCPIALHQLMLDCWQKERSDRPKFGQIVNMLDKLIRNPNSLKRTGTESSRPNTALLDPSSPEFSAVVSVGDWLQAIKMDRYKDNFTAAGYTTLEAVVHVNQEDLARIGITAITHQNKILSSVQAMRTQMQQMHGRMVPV

[9] = target: Ephrin type-A receptor 4 (Homo sapiens) (UniProt P54764); conditions: at 1 µM
[10] = target: T2, Ephrin type-B receptor 2 (Homo sapiens) (UniProt P29323); conditions: at 0.1 µM
T2 sequence (whole entry): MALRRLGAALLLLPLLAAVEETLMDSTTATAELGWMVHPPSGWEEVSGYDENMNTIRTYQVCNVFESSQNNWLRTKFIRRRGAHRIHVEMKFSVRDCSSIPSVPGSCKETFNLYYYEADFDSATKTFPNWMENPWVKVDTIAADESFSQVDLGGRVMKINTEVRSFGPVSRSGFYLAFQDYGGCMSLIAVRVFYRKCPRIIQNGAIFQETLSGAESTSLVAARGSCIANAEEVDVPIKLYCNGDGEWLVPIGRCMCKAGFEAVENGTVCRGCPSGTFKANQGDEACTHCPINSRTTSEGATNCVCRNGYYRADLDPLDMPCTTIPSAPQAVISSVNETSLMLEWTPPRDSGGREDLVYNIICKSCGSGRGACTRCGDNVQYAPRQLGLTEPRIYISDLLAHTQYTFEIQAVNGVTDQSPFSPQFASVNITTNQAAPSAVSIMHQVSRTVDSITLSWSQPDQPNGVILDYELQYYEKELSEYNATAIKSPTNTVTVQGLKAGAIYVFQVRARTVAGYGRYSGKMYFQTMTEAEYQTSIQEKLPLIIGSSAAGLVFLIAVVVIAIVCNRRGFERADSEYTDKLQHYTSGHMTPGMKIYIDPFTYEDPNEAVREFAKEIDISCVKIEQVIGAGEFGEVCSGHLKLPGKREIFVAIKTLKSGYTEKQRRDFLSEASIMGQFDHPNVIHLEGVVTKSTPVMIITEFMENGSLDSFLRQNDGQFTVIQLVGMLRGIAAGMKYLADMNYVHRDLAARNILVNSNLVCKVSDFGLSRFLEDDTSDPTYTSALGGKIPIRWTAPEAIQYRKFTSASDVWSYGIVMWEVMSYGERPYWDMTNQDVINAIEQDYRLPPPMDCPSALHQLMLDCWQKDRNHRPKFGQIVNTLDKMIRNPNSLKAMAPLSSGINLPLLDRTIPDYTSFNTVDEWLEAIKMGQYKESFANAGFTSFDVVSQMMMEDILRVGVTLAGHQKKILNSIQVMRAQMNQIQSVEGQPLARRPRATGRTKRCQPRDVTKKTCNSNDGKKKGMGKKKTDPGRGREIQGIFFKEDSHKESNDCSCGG

[11] = target: T2, Ephrin type-B receptor 2 (Homo sapiens); conditions: at 1 µM
[12] = target: T3, Ephrin type-B receptor 3 (Homo sapiens) (UniProt P54753); conditions: at 0.1 µM
T3 sequence (whole entry): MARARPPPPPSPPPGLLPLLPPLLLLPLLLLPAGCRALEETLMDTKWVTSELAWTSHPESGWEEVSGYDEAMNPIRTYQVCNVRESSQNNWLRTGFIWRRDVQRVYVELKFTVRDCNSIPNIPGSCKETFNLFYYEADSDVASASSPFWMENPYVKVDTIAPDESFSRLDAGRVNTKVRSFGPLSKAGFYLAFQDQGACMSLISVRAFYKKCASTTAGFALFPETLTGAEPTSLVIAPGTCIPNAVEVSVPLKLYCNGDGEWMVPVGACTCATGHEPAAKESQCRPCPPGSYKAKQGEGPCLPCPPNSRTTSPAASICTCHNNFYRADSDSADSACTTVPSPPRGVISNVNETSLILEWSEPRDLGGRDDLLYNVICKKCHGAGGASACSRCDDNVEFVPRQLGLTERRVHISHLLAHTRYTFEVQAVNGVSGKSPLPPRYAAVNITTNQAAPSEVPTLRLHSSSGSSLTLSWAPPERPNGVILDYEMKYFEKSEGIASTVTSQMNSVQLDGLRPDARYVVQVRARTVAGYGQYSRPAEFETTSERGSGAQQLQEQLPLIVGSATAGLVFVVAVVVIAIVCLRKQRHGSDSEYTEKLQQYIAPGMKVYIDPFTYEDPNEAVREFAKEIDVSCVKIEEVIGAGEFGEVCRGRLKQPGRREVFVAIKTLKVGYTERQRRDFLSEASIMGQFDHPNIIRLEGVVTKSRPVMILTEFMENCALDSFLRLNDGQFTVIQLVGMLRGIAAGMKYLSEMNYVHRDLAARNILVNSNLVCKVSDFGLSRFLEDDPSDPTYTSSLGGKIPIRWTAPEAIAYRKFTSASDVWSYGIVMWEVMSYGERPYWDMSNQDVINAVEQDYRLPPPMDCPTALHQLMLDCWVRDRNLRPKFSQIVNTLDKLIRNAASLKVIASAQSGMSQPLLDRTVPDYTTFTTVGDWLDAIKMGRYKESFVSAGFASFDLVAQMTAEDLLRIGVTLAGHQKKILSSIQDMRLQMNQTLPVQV

[13] = target: T3, Ephrin type-B receptor 3 (Homo sapiens); conditions: at 1 µM
[14] = target: T4, Ephrin type-B receptor 4 (Homo sapiens) (UniProt P54760); conditions: at 0.1 µM
T4 sequence (whole entry): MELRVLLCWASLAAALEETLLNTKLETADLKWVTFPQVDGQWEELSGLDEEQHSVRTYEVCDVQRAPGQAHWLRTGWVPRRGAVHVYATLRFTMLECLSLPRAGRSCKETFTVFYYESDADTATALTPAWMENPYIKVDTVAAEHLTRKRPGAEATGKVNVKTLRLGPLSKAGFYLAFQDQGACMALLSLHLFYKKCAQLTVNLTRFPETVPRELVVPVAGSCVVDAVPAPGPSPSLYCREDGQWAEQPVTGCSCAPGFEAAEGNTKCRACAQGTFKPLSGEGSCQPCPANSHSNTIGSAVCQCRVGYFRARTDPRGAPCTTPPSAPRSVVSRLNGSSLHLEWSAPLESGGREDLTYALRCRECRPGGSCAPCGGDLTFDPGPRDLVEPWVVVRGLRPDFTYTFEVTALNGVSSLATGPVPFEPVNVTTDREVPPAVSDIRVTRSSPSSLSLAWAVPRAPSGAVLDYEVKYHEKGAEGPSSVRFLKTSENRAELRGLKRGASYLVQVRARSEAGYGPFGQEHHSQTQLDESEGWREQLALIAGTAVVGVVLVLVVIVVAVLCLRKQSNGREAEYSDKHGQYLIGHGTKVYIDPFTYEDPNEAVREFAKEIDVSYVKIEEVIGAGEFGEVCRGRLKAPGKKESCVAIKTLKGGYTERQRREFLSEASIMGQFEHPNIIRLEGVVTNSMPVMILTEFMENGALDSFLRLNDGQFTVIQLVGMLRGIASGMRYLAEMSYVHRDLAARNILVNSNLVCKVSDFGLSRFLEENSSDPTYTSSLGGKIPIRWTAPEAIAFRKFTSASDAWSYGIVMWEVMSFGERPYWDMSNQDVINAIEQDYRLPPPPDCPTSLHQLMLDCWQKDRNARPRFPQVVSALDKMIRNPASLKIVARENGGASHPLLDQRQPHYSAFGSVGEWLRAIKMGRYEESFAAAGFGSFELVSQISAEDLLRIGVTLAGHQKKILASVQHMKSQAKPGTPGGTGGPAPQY

[15] = target: T4, Ephrin type-B receptor 4 (Homo sapiens); conditions: at 1 µM
[16] = target: Receptor tyrosine-protein kinase erbB-2 (Homo sapiens) (UniProt P04626); conditions: at 0.1 µM
[17] = target: Receptor tyrosine-protein kinase erbB-2 (Homo sapiens) (UniProt P04626); conditions: at 1 µM
[18] = target: Receptor tyrosine-protein kinase erbB-4 (Homo sapiens) (UniProt Q15303); conditions: at 0.1 µM
Receptor tyrosine-protein kinase erbB-4 (Homo sapiens), sequence (Q15303 whole entry): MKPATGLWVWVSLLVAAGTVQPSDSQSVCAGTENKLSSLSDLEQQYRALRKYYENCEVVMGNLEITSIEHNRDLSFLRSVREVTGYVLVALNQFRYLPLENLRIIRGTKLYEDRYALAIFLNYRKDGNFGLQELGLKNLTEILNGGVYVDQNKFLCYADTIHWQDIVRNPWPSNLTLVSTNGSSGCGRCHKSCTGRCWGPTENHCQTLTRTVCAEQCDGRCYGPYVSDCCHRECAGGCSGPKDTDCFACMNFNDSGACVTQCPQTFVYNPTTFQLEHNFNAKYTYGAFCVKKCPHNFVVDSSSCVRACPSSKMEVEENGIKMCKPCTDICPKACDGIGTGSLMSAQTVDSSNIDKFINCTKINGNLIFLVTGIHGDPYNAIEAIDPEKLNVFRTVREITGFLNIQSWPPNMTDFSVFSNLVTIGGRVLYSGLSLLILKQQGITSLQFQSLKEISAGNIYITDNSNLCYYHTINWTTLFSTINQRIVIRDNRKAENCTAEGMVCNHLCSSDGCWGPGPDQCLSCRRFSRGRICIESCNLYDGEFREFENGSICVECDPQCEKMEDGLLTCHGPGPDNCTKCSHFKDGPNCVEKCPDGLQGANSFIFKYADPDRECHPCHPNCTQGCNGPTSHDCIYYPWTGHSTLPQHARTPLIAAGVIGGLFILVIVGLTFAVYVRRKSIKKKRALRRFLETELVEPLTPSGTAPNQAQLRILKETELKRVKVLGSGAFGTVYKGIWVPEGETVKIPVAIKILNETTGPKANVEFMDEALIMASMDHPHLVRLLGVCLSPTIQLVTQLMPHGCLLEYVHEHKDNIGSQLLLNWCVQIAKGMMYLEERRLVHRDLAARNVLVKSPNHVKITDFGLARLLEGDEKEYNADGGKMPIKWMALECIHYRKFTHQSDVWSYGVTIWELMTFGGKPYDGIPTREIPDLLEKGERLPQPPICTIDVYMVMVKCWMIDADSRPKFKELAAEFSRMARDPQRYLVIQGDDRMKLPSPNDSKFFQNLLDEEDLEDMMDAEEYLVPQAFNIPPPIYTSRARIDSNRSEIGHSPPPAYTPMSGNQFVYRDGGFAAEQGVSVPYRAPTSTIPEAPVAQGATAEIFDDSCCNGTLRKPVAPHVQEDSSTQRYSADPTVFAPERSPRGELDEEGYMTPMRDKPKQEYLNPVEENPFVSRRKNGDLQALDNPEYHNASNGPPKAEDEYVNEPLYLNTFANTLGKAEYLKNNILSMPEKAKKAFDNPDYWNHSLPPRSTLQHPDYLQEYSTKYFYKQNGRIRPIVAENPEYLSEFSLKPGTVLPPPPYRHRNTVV

[19] = target: Receptor tyrosine-protein kinase erbB-4 (Homo sapiens) (UniProt Q15303); conditions: at 1 µM
[20] = target: Tyrosine-protein kinase Fer (Homo sapiens) (UniProt P16591); conditions: at 0.1 µM;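 further: reported figures are averaged percent inhibition of FER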

Epidermal growth factor receptor (Homo sapiens), P00533 [L858R,T790M], sequence (P00533 whole entry T790M/L858R, looked up): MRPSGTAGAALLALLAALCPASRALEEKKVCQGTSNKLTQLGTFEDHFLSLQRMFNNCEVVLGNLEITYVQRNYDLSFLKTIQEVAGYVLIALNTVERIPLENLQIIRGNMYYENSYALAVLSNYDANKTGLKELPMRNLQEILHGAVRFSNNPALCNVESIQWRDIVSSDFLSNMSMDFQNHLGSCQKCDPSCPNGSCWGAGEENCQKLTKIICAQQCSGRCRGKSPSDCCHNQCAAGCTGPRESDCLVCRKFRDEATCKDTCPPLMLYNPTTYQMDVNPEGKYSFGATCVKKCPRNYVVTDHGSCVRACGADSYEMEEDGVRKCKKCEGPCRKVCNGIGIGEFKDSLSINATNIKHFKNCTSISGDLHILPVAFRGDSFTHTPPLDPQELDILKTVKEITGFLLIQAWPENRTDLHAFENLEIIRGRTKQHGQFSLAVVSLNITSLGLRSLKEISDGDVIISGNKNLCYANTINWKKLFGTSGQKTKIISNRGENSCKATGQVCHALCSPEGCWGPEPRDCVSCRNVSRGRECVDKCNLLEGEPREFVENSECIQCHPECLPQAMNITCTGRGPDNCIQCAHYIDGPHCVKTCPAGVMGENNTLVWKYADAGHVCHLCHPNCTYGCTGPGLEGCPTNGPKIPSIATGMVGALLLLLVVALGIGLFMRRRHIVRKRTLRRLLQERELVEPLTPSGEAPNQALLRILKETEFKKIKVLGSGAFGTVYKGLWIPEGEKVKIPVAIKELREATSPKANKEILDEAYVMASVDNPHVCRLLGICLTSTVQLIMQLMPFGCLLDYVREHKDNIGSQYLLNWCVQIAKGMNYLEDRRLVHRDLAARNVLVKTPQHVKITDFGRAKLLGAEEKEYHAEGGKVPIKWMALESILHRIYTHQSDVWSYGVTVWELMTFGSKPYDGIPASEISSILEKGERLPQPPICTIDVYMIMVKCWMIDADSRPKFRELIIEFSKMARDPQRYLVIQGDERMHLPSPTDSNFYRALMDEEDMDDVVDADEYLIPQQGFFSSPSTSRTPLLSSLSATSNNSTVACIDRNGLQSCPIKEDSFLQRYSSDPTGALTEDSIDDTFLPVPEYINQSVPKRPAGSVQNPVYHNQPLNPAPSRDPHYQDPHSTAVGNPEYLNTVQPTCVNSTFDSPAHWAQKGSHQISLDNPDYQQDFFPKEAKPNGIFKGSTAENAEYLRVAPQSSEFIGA
Epidermal growth factor receptor (Homo sapiens), P00533 [T790M], sequence (P00533 whole entry T790M): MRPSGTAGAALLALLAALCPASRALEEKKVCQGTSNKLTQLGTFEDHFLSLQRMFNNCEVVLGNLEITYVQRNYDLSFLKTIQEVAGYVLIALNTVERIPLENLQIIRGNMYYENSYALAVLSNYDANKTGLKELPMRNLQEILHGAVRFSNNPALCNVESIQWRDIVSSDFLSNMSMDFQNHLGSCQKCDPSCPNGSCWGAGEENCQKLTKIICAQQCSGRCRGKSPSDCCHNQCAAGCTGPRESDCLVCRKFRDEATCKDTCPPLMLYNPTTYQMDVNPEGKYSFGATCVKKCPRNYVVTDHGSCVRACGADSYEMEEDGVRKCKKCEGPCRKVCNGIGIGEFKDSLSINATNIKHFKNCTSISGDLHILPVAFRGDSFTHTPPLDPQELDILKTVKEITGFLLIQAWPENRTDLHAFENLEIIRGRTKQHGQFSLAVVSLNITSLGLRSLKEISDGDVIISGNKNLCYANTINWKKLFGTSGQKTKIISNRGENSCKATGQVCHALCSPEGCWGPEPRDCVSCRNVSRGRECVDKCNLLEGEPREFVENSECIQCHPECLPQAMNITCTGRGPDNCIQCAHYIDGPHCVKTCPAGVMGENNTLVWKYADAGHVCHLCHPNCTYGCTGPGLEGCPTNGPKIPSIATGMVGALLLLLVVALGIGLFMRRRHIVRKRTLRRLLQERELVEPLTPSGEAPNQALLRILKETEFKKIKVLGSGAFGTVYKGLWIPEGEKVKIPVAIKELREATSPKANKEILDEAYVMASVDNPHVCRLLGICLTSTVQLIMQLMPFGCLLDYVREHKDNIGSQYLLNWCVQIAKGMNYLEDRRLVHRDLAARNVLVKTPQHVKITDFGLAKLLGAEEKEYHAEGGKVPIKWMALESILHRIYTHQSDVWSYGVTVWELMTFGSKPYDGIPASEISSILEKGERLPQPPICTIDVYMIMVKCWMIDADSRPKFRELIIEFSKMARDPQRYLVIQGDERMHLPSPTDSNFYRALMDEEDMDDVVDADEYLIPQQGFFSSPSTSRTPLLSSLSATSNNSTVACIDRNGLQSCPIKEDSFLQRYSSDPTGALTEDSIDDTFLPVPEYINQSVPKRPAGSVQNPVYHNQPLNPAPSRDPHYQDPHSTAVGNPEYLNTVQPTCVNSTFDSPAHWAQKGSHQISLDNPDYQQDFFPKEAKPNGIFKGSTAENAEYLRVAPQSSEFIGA

Row | SMILES | inhibition [1] [%] | inhibition [2] [%] | inhibition [3] [%] | inhibition [4] [%] | inhibition [5] [%] | inhibition [6] [%] | inhibition [7] [%] | inhibition [8] [%] | inhibition [9] [%] | inhibition [10] [%] | inhibition [11] [%] | inhibition [12] [%] | inhibition [13] [%] | inhibition [14] [%] | inhibition [15] [%] | inhibition [16] [%] | inhibition [17] [%] | inhibition [18] [%] | inhibition [19] [%] | inhibition [20] [%]
1 | COc1cccc(-n2ncc3c(N/N=C/c4ccncc4)ncnc32)c1 | 5.66 | 3.61 | 8.8 | 3.25 | 15.8 | 5.89 | 6.97 | 11.1 | 35.5 | 8.96 | 30.4 | 4.72 | 3.82 | 3.92 | 13.7 | 0.91 | 5.53 | 9.63 | 20.9 | 4.97
2 | CCn1c(-c2nonc2N)nc2c(C#CC(C)(C)O)ncc(OCC3CCNCC3)c21 | 3.59 | 2.99 | 3.17 | -2.64 | -3.81 | -0.49 | -1.92 | 7.43 | 7.66 | 1.63 | 7.37 | -0.37 | -1.35 | -3.5 | -2.94 | 1.27 | 5.1 | 2.93 | 3.14 | 2.18
3 | Fc1ccc(-c2ncn(C3CCNCC3)c2-c2ccnc(Oc3ccccc3)n2)cc1 | 2.3 | -1.55 | 0.47 | -5.61 | -5.64 | -1.44 | -1.53 | 4.92 | 5.9 | 5.55 | 5.52 | -0.53 | -0.5 | -4.2 | 1.66 | 9.4 | 10.7 | 10.8 | 15.3 | 1.63
4 | CCn1c(-c2nonc2N)nc2c(C#CC(C)(C)O)ncc(OC[C@@H]3CCCN3)c21 | -0.11 | 4.31 | -0.19 | 1.83 | 0.02 | 0.32 | -1.12 | -0.1 | 2.58 | -7.23 | -3.01 | -0.27 | 0.62 | -1.76 | 1.1 | 0.95 | 3.51 | 1.3 | 7.9 | -1.38
5 | CCn1c(-c2nonc2N)nc2c(C#CCN)ncc(OCCCN)c21 | 5.94 | 3.07 | 5.28 | 5.32 | 1.78 | -2.35 | -1 | -3.41 | 3.82 | -6 | -5.25 | -7.45 | 1.18 | -2.64 | -2.62 | -3.17 | 3.87 | -7.51 | 2.14 | 5.14
6 | COc1cccc(COc2cc(-n3cnc4ccccc43)sc2C(N)=O)c1 | -0.01 | -1.88 | -1.62 | 1.52 | 1.85 | 2.67 | -0.49 | -0.79 | 3.39 | -2.9 | 0.89 | 0.5 | 2.27 | -2.06 | 1.33 | 2.53 | 2.65 | 1.74 | 13.2 | -2.66
7 | NC(=O)c1sc(-n2cnc3cc(C(F)(F)F)ccc32)cc1OCc1ccccc1Br | 0.23 | -0.11 | -0.24 | 2.18 | 0.32 | 3.31 | 1.36 | 4.57 | 8.16 | -4.03 | 4.29 | 1.68 | 3.79 | 0.19 | 1.65 | 3.19 | 4.72 | 5.4 | 14.4 | 2.82
